Experimental data taken from PubChem BioAssay AID1002 (National Center for Advancing Translational Sciences (NCATS), 2008).
Calls of active or inactive are those of the source.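 The calls were made as follows: active = compound given an inhibitor call from its dose-response curve against AmpC beta-lactamase with detergent added; inactive = the rest.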

Biological target: Beta-lactamase (Escherichia coli (strain K12)) (UniProt P00811)
Assay: Confirmation Concentration-Response Assay for Inhibitors of AmpC Beta-Lactamase (assay with detergent)
Conditions: purified AmpC, nitrocefin absorbance 480 nm, 0.01% Triton
Method: NIH Molecular Libraries Screening Centers Network [MLSCN] NIH Chemical Genomics Center [NCGC] MLSCN Grant: MH079825-01 Assay Provider: Shoichet, Brian K. This aggregation profiling approach exploits the sensitivity of aggregate formation to detergent. Inhibition of b-lactamase is measured in the presence and absence of 0.01% Triton X-100 (Feng 2007). This particular assay is a confirmation of previous qHTS (Inglese, 2006), Pubchem AID 584, assay with presence of 0.01% Triton X-100. For a related assay without detergent, see AID 585. Compounds that inhibit only in the absence of detergent are considered likely promiscuous aggregators. In this confirmation assay, AmpC activity was measured by following the absorbance at 480 nm. Nitrocefin is a chromogenic substrate: while nitrocefin is yellow (lmax 390 nm), the product of its hydrolysis is red (lmax 486 nm, 17,000 M-1). AmpC beta-lactamase was provided by Prof Brian Shoichet's lab, UCSF.
Buffer: 1. 20 mM phosphate buffer, pH 7.0, 0.01 % Triton X-100 2. Reagents/Controls. 3. Buffer in row 32 as negative control (no enzyme). 4. 3 nM AmpC final concentration in rows 1-31. Assay Steps: Six uL of reagents were dispensed to 1536-well Greiner black clear bottom plates. Compounds (23 nL) were transferred via Kalypsys PinTool. The plates were incubated for 15 min at room temperature, and then 2 uL of 800 uM solution of nitrocefin was added to start the reaction. The plates were immediately transferred to and read every 20 seconds for 3 minutes on ViewLux (Perkin-Elmer) High-throughput CCD imager using 480 nm absorbance protocol.

Sequence of Beta-lactamase (Escherichia coli (strain K12)) (P00811 whole entry, looked up): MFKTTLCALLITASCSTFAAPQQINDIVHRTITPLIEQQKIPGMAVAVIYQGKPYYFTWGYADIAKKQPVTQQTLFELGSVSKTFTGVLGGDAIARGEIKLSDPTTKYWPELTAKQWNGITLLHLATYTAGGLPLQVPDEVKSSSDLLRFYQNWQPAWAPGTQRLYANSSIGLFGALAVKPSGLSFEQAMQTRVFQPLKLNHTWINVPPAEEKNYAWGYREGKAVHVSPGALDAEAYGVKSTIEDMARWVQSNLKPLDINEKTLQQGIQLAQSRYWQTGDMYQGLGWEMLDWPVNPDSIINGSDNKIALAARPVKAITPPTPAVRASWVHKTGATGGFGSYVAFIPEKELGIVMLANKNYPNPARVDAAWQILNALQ

Potency, active:
CC[C@@H](C)[C@H](NC(=O)OC(C)(C)C)c1nnc(S(=O)(=O)Cc2cc(C)ccc2C)o1 10 µM
CC(C)(C)OC(=O)N[C@@H](Cc1ccccc1)c1nnc(S(=O)(=O)Cc2ccccc2)o1 16 µM
CC(C)(C)OC(=O)NCCc1nnc(S(=O)(=O)Cc2ccc(Cl)cc2Cl)o1 0.066 µM
Cc1ccccc1CS(=O)(=O)c1nnc([C@H](CC(C)C)NC(=O)OC(C)(C)C)o1 11 µM
CC(C)C[C@H](N)c1nnc(S(=O)(=O)Cc2cccc(F)c2)o1 8.6 µM
CCC(C)[C@@H](NC(=O)OC(C)(C)C)c1nnc(S(=O)(=O)Cc2cccc(C)c2)o1 (some centres undefined) 10 µM
CC(C)[C@H](NC(=O)OC(C)(C)C)c1nnc(S(=O)(=O)Cc2c(F)cccc2Cl)o1 1.8 µM
COC(=O)CS(=O)(=O)c1nnc([C@H](Cc2ccccc2)NC(=O)OC(C)(C)C)o1 9.4 µM
CC(C)(C)OC(=O)N[C@@H](Cc1ccccc1)c1nnc(S(=O)(=O)Cc2cccc(F)c2)o1 15 µM
